Measured values: the supplement of paper PMC6411743
± gives the standard deviation of the averaged measurements. Targets with the largest changes are over-represented here; the source holds about 6,500 in all.

Compound: Nc1ncnc2c1ncn2[C@@H]1O[C@H](COP(=O)(O)OP(=O)(O)OP(=O)(O)O)[C@@H](O)[C@H]1O [adenosine triphosphate]
Assay: NP40-soluble protein abundance relative to vehicle (solubility fold change) (ratio); higher = more soluble protein in presence of ATP
How it was run: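 Jurkat crude lysate (Dounce-homogenised) was treated with eight concentrations from 0.1 to 10 mM for 10 min at room temperature, then 3 min at 37 °C. It was solubilised with 0.8% NP40 and benzonase (60 min, 4 °C) and ultracentrifuged, and the supernatant was TMT-labelled for LC-MS/MS. Intensities were vsn-normalised, and the value is the fold change against the NP40-processed vehicle per replicate, from three independent experiments.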

Sequence of UniProt Q96HP4 (Q96HP4 whole entry, one chain of several): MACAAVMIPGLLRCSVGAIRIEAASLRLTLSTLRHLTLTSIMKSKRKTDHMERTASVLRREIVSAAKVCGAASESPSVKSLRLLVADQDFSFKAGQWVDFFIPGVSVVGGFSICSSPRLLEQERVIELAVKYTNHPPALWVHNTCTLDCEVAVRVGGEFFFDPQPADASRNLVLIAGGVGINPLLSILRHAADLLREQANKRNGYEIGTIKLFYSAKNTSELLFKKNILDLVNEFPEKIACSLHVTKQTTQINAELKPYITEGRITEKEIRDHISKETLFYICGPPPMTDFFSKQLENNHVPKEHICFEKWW
Sequence of UniProt O00560 (O00560 whole entry): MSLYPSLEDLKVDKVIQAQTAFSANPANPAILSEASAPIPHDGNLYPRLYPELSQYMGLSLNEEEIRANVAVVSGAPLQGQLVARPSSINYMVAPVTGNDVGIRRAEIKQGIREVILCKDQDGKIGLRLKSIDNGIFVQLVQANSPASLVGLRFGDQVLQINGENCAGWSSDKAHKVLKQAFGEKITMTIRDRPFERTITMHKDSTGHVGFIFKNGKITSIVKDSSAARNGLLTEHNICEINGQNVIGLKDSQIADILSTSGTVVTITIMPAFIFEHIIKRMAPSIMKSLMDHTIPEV
Sequence of UniProt Q96F10 (Q96F10 whole entry, one chain of several): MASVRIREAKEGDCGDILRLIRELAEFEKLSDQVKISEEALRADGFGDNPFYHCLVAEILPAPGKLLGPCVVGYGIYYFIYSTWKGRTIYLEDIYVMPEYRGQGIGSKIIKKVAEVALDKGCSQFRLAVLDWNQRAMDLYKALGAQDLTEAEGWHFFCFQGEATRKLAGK
Sequence of UniProt O75191 (O75191 whole entry): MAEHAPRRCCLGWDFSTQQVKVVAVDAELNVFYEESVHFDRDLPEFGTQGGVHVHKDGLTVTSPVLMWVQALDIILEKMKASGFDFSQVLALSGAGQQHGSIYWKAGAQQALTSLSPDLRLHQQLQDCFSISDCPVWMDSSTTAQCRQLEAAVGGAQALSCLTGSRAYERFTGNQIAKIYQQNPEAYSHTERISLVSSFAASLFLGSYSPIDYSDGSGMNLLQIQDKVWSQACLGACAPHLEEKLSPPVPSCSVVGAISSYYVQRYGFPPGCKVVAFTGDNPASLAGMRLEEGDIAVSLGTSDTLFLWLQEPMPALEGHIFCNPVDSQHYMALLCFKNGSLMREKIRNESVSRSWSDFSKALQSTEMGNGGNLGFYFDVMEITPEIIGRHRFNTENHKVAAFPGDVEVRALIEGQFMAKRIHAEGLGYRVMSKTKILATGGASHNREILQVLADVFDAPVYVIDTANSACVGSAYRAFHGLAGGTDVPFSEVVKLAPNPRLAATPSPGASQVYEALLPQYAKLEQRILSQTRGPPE
Sequence of UniProt Q9H173 (Q9H173 whole entry, one chain of several): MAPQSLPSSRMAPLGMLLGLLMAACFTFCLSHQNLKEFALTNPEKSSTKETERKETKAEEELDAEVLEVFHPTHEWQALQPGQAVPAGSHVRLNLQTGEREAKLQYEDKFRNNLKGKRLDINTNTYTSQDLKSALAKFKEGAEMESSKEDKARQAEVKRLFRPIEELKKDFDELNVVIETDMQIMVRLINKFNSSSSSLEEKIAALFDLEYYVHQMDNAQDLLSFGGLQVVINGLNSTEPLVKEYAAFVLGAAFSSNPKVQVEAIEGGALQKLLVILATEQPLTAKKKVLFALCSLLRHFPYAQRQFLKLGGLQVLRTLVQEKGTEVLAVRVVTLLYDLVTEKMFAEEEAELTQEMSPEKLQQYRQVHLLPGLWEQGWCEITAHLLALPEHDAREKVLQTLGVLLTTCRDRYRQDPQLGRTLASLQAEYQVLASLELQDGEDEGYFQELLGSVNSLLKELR
Sequence of UniProt P52272 (P52272 whole entry, one chain of several): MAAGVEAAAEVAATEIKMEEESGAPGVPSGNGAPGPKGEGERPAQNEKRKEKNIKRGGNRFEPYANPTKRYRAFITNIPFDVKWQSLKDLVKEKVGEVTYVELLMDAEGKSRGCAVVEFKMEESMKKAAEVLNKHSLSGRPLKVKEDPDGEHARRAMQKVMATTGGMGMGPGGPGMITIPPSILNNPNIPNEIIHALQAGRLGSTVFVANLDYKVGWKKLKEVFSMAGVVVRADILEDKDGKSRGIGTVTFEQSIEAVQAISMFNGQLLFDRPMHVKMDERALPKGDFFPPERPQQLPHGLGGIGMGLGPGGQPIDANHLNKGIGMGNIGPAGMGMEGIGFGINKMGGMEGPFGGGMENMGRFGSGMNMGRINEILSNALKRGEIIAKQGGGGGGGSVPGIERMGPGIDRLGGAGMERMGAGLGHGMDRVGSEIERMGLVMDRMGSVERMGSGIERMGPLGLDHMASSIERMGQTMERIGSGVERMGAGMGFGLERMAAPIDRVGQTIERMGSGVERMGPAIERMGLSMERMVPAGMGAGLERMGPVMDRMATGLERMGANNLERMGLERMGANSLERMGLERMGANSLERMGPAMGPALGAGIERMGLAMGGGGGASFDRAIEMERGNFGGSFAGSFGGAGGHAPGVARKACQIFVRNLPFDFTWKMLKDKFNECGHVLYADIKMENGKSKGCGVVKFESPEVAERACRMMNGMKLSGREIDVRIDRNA
Sequence of UniProt Q03252 (Q03252 whole entry, one chain of several): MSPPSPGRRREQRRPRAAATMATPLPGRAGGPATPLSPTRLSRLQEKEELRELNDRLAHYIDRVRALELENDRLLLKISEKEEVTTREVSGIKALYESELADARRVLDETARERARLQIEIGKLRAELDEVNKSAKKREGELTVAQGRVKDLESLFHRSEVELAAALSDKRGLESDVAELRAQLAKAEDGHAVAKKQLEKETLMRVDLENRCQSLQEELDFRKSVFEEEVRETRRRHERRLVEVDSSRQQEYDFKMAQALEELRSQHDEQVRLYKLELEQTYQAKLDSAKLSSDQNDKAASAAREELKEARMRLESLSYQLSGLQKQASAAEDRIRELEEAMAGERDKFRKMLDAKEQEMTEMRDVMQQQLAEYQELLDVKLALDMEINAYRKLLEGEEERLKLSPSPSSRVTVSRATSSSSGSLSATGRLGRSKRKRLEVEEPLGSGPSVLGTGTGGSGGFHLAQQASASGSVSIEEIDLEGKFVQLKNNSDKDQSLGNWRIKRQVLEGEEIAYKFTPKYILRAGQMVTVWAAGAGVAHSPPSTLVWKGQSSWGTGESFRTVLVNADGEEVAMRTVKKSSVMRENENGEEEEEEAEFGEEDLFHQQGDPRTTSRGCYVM
Sequence of UniProt O43237 (O43237 whole entry): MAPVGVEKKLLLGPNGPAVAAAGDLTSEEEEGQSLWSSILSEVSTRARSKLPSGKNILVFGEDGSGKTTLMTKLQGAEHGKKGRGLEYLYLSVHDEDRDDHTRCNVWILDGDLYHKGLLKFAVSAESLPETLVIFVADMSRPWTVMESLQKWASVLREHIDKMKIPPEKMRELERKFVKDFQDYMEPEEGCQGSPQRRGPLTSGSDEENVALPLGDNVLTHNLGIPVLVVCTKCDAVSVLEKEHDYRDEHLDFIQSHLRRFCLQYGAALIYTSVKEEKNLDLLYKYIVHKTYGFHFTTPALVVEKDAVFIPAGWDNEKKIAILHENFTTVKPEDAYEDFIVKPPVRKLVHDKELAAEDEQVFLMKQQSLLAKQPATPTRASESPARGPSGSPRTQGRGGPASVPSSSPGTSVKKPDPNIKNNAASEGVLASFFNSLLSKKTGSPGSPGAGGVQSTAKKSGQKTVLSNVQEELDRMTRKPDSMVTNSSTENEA
Sequence of UniProt O43676 (O43676 whole entry, one chain of several): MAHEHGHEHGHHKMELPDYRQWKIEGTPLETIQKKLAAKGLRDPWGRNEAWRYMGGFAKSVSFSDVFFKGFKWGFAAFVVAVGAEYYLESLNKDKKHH
Sequence of UniProt Q969X6 (Q969X6 whole entry, one chain of several): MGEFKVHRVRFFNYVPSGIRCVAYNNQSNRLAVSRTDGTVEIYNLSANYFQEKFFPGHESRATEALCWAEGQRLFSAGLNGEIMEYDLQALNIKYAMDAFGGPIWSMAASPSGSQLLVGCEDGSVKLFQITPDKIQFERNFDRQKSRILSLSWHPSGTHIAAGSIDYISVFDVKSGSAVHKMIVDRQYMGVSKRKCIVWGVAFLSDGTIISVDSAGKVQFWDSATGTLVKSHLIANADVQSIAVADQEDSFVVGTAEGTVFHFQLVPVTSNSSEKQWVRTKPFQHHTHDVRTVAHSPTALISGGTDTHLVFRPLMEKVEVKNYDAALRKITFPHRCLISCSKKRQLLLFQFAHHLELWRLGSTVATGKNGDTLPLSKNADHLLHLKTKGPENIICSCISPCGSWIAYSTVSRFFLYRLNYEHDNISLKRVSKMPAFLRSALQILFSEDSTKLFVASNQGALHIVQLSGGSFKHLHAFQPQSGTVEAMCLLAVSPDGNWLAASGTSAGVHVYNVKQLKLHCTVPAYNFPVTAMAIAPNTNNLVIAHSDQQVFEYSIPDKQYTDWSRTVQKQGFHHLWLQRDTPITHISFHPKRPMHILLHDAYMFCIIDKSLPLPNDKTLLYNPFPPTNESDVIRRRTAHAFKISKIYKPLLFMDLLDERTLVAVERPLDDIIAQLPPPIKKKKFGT
Sequence of UniProt O75131 (O75131 whole entry): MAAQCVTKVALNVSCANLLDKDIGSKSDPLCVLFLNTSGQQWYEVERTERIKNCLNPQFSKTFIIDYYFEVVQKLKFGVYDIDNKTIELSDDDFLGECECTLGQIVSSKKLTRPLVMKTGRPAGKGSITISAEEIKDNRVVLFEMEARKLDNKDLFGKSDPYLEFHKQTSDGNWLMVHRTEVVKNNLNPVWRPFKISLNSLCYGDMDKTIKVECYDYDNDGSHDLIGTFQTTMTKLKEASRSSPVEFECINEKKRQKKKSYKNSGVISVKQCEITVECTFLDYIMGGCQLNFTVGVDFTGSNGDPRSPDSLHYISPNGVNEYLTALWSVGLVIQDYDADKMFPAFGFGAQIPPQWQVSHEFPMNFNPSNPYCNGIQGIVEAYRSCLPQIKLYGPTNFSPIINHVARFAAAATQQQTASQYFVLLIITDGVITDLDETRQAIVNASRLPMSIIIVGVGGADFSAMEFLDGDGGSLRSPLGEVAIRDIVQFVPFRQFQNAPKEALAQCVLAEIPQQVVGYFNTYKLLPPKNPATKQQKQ

Target	NP40-soluble protein abundance (concentration: 1mM)	NP40-soluble protein abundance (concentration: 2mM)	NP40-soluble protein abundance (concentration: 4mM)	NP40-soluble protein abundance (concentration: 6mM)	NP40-soluble protein abundance (concentration: 8mM)	NP40-soluble protein abundance (concentration: 10mM)
E9PJN1|O75676|O75676-2 (UniProt O75676)	1.36 ± 0.22	2.6 ± 1.5	1.34 ± 0.17	1.35 ± 0.17	1.31 ± 0.26	1.38 ± 0.13
B4E1G1|E5RGY0|Q9BUN8|Q9BUN8-2 (UniProt Q9BUN8)	0.948 ± 0.084	0.979 ± 0.12	0.989 ± 0.083	0.975 ± 0.1	0.955 ± 0.021	1 ± 0.056
B4DT96|C9JYA1|O15504|O15504-2 (UniProt O15504)	0.985 ± 0.095	1.21 ± 0.19	1.29 ± 0.17	1.43 ± 0.42	1.42 ± 0.26	1.77 ± 0.49
E9PJA7|Q9NYF8|Q9NYF8-2|Q9NYF8-3 (UniProt Q9NYF8)	1.31 ± 0.092	1.41 ± 0.056	1.54 ± 0.086	1.7 ± 0.11	1.65 ± 0.07	1.7 ± 0.06
SPTLC1 (UniProt O15269)	0.993 ± 0.026	0.998 ± 0.032	0.997 ± 0.027	0.93 ± 0.096	0.998 ± 0.024	1 ± 0.049
XYLB (UniProt O75191)	1 ± 0.053	0.986 ± 0.062	0.984 ± 0.097	0.965 ± 0.069	0.99 ± 0.075	0.967 ± 0.053
A0A0B4J2C3|P13693|Q5W0H4 (UniProt P13693)	0.95 ± 0.025	0.942 ± 0.021	0.915 ± 0.025	0.923 ± 0.05	0.919 ± 0.035	0.909 ± 0.048
I3L0W4|Q96F10 (UniProt Q96F10)	0.98 ± 0.13	0.932 ± 0.07	0.962 ± 0.073	0.963 ± 0.064	0.94 ± 0.025	0.944 ± 0.035
H3BUX2|J3KNF8|O43169 (UniProt O43169)	0.964 ± 0.19	0.854 ± 0.08	0.877 ± 0.06	0.865 ± 0.077	0.815 ± 0.059	0.781 ± 0.084
C9JLB7|Q96HP4 (UniProt Q96HP4)	1.09 ± 0.083	1.1 ± 0.1	1.06 ± 0.075	1.12 ± 0.17	1.17 ± 0.14	1.05 ± 0.042
K7ENL9|Q96DM3 (UniProt Q96DM3)	1.04 ± 0.097	0.984 ± 0.027	1.02 ± 0.029	1.02 ± 0.058	1.02 ± 0.061	0.985 ± 0.03
H3BSH7|Q969X6|Q969X6-3 (UniProt Q969X6)	1.1 ± 0.14	1.21 ± 0.03	1.26 ± 0.058	1.425 ± 0.0083	1.46 ± 0.084	1.78 ± 0.047
E5RG17|Q6P1N9 (UniProt Q6P1N9)	0.989 ± 0.02	0.974 ± 0.013	0.965 ± 0.02	0.963 ± 0.052	0.937 ± 0.019	0.968 ± 0.019
CPNE3 (UniProt O75131)	0.969 ± 0.067	0.983 ± 0.052	0.954 ± 0.054	0.903 ± 0.1	0.951 ± 0.024	0.96 ± 0.024
E9PEB9|Q03001|Q03001-3 (UniProt Q03001)	0.92 ± 0.1	0.924 ± 0.041	0.942 ± 0.081	0.959 ± 0.15	0.899 ± 0.09	0.968 ± 0.056
E7EQI7|Q12768 (UniProt Q12768)	1.06 ± 0.1	1.06 ± 0.075	1.05 ± 0.076	0.962 ± 0.11	1.07 ± 0.068	1.02 ± 0.05
A0A0A0MSK4|Q86YR5|Q86YR5-4 (UniProt Q86YR5)	0.972 ± 0.037	0.99 ± 0.074	0.9991 ± 0.0089	1.018 ± 0.0076	0.96 ± 0.021	0.981 ± 0.05
C9JKQ2|O43676 (UniProt O43676)	0.921 ± 0.053	0.903 ± 0.08	0.867 ± 0.032	0.908 ± 0.048	0.862 ± 0.04	0.868 ± 0.042
D6REA1|Q9H173|D6RIU8 (UniProt Q9H173)	0.922 ± 0.083	0.938 ± 0.046	0.92 ± 0.083	0.929 ± 0.11	0.917 ± 0.063	0.8663 ± 0.0052
A0A0G2JPT5|O75943|O75943-2 (UniProt O75943)	1.49 ± 0.28	1.59 ± 0.3	1.62 ± 0.32	1.7 ± 0.33	1.69 ± 0.28	1.65 ± 0.33
DYNC1LI2 (UniProt O43237)	0.947 ± 0.049	0.939 ± 0.049	0.905 ± 0.047	0.959 ± 0.14	0.92 ± 0.075	0.932 ± 0.032
MAN2B1 (UniProt O00754)	0.94 ± 0.027	0.948 ± 0.017	0.957 ± 0.023	0.887 ± 0.057	0.917 ± 0.038	0.93 ± 0.018
PSMD12 (UniProt O00232)	0.938 ± 0.063	0.894 ± 0.035	0.863 ± 0.015	0.843 ± 0.025	0.898 ± 0.031	0.885 ± 0.035
UniProt O00560|O00560-2	0.95 ± 0.073	0.946 ± 0.041	0.937 ± 0.04	0.896 ± 0.077	0.9459 ± 0.0062	0.957 ± 0.031
H7C5F5|Q9H2U1|Q9H2U1-2 (UniProt Q9H2U1)	0.963 ± 0.068	0.979 ± 0.08	0.987 ± 0.073	1.01 ± 0.1	1.03 ± 0.088	1.02 ± 0.1
J9JID7|Q03252 (UniProt Q03252)	1 ± 0.066	0.943 ± 0.063	1.01 ± 0.065	1.06 ± 0.037	1.03 ± 0.047	1.09 ± 0.059
M0QZM1|M0R019|P52272|P52272-2 (UniProt P52272)	0.988 ± 0.037	0.999 ± 0.016	1.01 ± 0.032	1.07 ± 0.014	1.04 ± 0.019	1.06 ± 0.024
G5E9V5|G5E9W7|P82650 (UniProt P82650)	1.01 ± 0.046	0.938 ± 0.079	0.892 ± 0.083	0.907 ± 0.18	0.88 ± 0.11	0.867 ± 0.1
J3QL71|Q96FV2 (UniProt Q96FV2)	0.96 ± 0.029	0.97 ± 0.011	0.98 ± 0.025	0.944 ± 0.019	0.959 ± 0.032	0.984 ± 0.015
F6S7C4|Q8NEM7|Q8NEM7-2|Q8NEM7-3|R4GND2 (UniProt Q8NEM7)	1.09 ± 0.12	1.15 ± 0.1	1.14 ± 0.093	1.12 ± 0.13	1.16 ± 0.093	1.2 ± 0.11
